Only some compounds are listed: those with a hit (about 4.5% of all), similar ones and a draw of the others.
DAX1 inh-1: inhibitors of DAX1 repression of SF-1 activated StAR promoter; HEK293T StAR-luciferase reporter, SF-1/DAX-1 repression relief; inhibition, % at 6.8 µM; 370,000 tested, 1.1% active; AID 652010;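 active means inhibition above the mean over all tested compounds plus 3 SD, cut at about 3.6% in these data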;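 further: 0% = DAX-1 cells with DMSO and 100% = cells lacking DAX-1 with DMSO; higher inhibition means more luminescence from relief of DAX-1 repression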
DAX1 inh-2: NR0B1 (DAX1) inhibition; 340,000 tested, 0.99% active; HEK293 Gal4-DAX1 luciferase reporter, luminescence; P51843; inhibition, % at 6.75 µM;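 active means inhibition above the mean over all tested compounds plus 3 SD, cut at about 4.2% in these data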;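 further: 0% = DAX1-transfected cells with DMSO and 100% = empty-vector control cells with DMSO; inhibition shows as a rise in luminescence from relieved DAX1 repression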
Target sequence (P51843 207-470 limits assumed): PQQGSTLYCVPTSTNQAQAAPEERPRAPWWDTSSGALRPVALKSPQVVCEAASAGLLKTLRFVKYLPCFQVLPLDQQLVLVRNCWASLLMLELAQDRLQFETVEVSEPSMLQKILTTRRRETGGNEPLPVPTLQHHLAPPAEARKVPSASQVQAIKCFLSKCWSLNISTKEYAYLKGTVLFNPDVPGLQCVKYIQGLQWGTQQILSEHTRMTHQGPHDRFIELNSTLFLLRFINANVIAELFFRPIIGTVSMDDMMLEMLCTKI
ssDAF-12 act: activates DAF-12 receptor from parasite S. stercoralis. activation, % at 6.8 µM. HEK293 ssDAF-12/GRIP1 lit1-tk-luc reporter, luminescence; % of 3 µM dafachronic acid response. 370,000 tested, 1% active;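 active means activation above the mean over all tested compounds plus 3 SD, cut at about 0.9% in these data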;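 further: 0% = DMSO-only wells and 100% = 3 µM delta7-dafachronic acid wells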
GAA850 FXN act: frataxin GAA850 promoter activation; 360,000 tested, 0.56% active; HEK293 lucGAA850 FXN promoter luciferase reporter, 24 h; percent of 10 µM SAHA response; activation, % at 6 µM;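 active means activation above the average of all compounds screened plus 3 SD, cutoff fixed separately per campaign, cut at about 7.5% in these data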;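 further: 0% = DMSO wells and 100% = 10 µM SAHA wells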
hgDAF12 agonist: agonists of H. glycines DAF-12 nuclear receptor; HEK293 GAL4-hgDAF12 UAS-luciferase reporter, agonist luminescence; normalized to butyrate control; activation, % at 6.8 µM; 370,000 tested, 1.8% active;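 active means activation above a cutoff set at the mean of all screened compounds plus 3 SD, cut at about 10% in these data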;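 further: 0% = DMSO wells and 100% = sodium butyrate wells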
hcDAF12 agonist: H. contortus DAF-12 activation, primary screen. HEK293 hcDAF-12 lit1-tk-luc reporter, luminescence; 0% DMSO, 100% Δ7-dafachronic acid. activation, % at 6.8 µM. 370,000 tested, 1.4% active. AID 652067;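 active means activation above the mean of all tested compounds plus 3 SD, cut at about 5.5% in these data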;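 further: 100% = response to 3 µM Δ7-dafachronic acid high control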
GAA30 counter: GAA30 FXN promoter activation counter-screen; shares compounds with GAA850 FXN act; HEK293 lucGAA30 FXN promoter luciferase, 24 h; DMSO = 0%, 5 µM ipriflavone = 100%; activation, % at 6 µM; 1,900 tested, 66% active; AID 588350;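 active means mean activation above the mean of solvent-only control wells plus 3 SD, cut at about 22% in these data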;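 further: counterscreen of GAA850 promoter hits where activity marks nonselective or luminescence artifacts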
GAA850 confirm: GAA850 FXN promoter activation confirmation. shares compounds with GAA850 FXN act. HEK293 lucGAA850 FXN promoter luciferase reporter, 24 h; 100% = activation by SAHA. activation, % at 6 µM. 1,900 tested, 86% active. AID 588351;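 active means mean activation above a set limit taken from the primary screen, cut at about 8% in these data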;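 further: 0% = DMSO wells and 100% = 10 µM SAHA wells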
* hit, by the source's call; x = not tested or not shown.

SMILES	DAX1 inh-1	DAX1 inh-2	ssDAF-12 act	GAA850 FXN act	hgDAF12 agonist	hcDAF12 agonist	GAA30 counter	GAA850 confirm
COc1ccc(N2C(=O)NC(NC(=O)C(C)(C)C)(C(F)(F)F)C2=O)cc1 (stereo unspecified)	0	-1	-1	9.2*	-1	0	-1	8.2*
O=C(Nc1ccccc1Cl)c1ccccc1CC(O)(c1ccccc1)c1ccccc1	-1	1	-1	14*	-1	-1	9	12*
N#Cc1cccn1-c1nccc(-c2cccs2)n1	0	1	1.7*	4	8	3	x	x
CCOC(=O)c1cc(-c2ccc(N)cc2)sc1N	2	-1	-1	2	5	-1	x	x
C=C(C)CSc1nc2sc(C)c(C)c2c(=O)n1C	-1	x	-2	x	0	1	x	x
Cc1c(C(=O)OCCOC(C)C)[nH]c2c1C(=O)CC(C)(C)C2	-1	0	-2	10.0*	2	-1	35*	13*
O=C(Nc1cccc(F)c1)c1ccc(-c2ccccc2C(F)(F)F)o1	0	x	-2	x	0	-1	x	x
O=C1CCCCC1Nc1ccc(Br)cc1 (stereo unspecified)	-2	2	0	0	0	2	x	x
CCOc1ccc(CC(=O)N/N=C/c2cccnc2)cc1	0	-2	-2	-1	1	0	x	x
CCN(c1ccccc1)S(=O)(=O)c1ccc(Cl)c(NC(=O)CSc2nnc(C)s2)c1	0	0	-2	0	-5	-2	x	x
CCc1nc2ccccc2[nH]1	0	3	-1	-1	2	0	x	x
NC(=O)Cc1nc(-c2ccc(Br)cc2)cs1	1	0	-1	2	3	-3	x	x
CCCC[C@@H]1C(=O)N2N=Cc3cc(C)c(C)cc3[C@H]2N2N=Cc3cc(C)c(C)cc3[C@@H]12	0	x	-1	x	-4	-3	x	x
COc1ccccc1C(=O)Nc1ccncc1	0	0	-2	0	-2	-4	x	x
CC(C)C[C@@]12C(=O)N(c3cccc(Br)c3)C(=O)N1[C@H](c1ccc(F)cc1)[C@@H]1C(=O)N(C3CCCCC3)C(=O)[C@@H]12	1	1	-1	11*	0	-2	17	10.0*
CN(C)c1ccc(N=Nc2ccccc2C(=O)OCC(=O)Nc2ccccc2C(F)(F)F)cc1	0	0	-1	7.6*	6	3	73*	23*
O=c1c2ccccc2nc(SCc2nc3ccccc3s2)n1CCCO	0	0	0	14*	8	4	102*	43*
CC(C)(C)Cc1c(-c2cccc(Cl)c2)nc2ccc(Br)cn12	1	x	2.1*	x	-1	-1	x	x
COc1ccc(Cn2cc(CN3CC(N4CCSCC4)CS3(=O)=O)nn2)cc1 (stereo unspecified)	-3	x	-1	x	0	0	x	x
CC(C)CNC(=O)OCc1cn(Cc2cccc(Cl)c2)nn1	0	x	-1	x	-4	-2	x	x
CCCCCCn1cc(CN2CC(N3CCN(C4CCN(C)CC4)CC3)CS2(=O)=O)nn1 (stereo unspecified)	4.4*	x	-1	x	-4	-1	x	x
CC(C)CNC(=O)OCc1cn(Cc2ccc(Cl)cc2)nn1	-1	x	-1	x	-1	-1	x	x
COc1ccc(N2C(=O)C3CCCN3C2c2cccc(Br)c2)cc1 (stereo unspecified)	1	1	-1	12*	1	-2	19	8.8*

Source: PubChem BioAssay
